# Test results: PubChem BioAssay (Tox21)
# Unmarked numbers belong to inactive results. Records with an inconclusive call do not appear. Where a call stands in place of a potency, no number is given. The source made the active and inactive calls. Unless noted, the call rests on the fitted dose curve; in most records, active means well fitted curve in the direction sought with a large enough effect in the repeat runs; inconclusive means weak or mixed curves; inactive means no such curve, though single readings can be large; an effect the other way counts as inactive or inconclusive.
# Legend:
# [1] = qHTS assay to identify small molecule agonists of the estrogen related receptor (ERR) signaling pathway from Tox21 library (AID 1224849; calls by dose curve; further: nearly all actives have a fitted effect of over 15% in size)
# In short: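 Six hours post-seeding at 37 C/5% CO2, ERR cells receive DMSO-solubilised compounds; after 18 h at 37 C, ONE-Glo reagent is applied and luminescence recorded.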
# [2] = qHTS RealTime-Glo MT Cell Viability Assay in HepG2 cells - 24 hour (AID 1224867); further: nearly all actives have a fitted effect of over 50% in size
# In short: (§1)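 HepG2 suspension premixed with RealTime-Glo reagents is plated at 600 cells per well and left 5 h at 37 C/5% CO2. Compounds in DMSO then go in, and bioluminescence reflecting viable cell number is recorded over 40 h.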
# [3] = qHTS RealTime-Glo MT Cell Viability Assay in HEK293 cells - 32 hour (AID 1224868); further: nearly all actives have a fitted effect of over 50% in size; further: potency means the concentration at half of the fitted maximal effect; on activity change, negative = cytotoxic: top concentration of the series differs between compounds
# In short: (§2)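 Reads taken at 0, 8, 16, 24, 32 and 40 h from the same wells. HEK293 cells (600/well) carried RealTime-Glo reagents from seeding, with compound added after a 5 h settle at 37 C.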
# [4] = qHTS RealTime-Glo MT Cell Viability Assay in HepG2 cells - 40 hour (AID 1224870); further: nearly all actives have a fitted effect of over 50% in size
# In short: (§3)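 Real-time viability: cells seeded at 600 per well together with NanoLuc and cell-permeant prosubstrate, compounds added after 5 h incubation. Luminescence tracked at 0, 8, 16, 24, 32 and 40 h of exposure.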
# [5] = A CellTox Green Cytotoxicity Assay to monitor cytotoxicity in HEK293 cells - 40 hour (AID 1224871); further: nearly all actives have a fitted effect of over 45% in size
# In short: (§4)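 Seeding of HEK293 cells together with cytotoxicity dye preceded a 5 h incubation at 37 C/5% CO2. Test compounds in DMSO were then added and fluorescence monitored across 40 h.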
# [6] = qHTS RealTime-Glo MT Cell Viability Assay in HEK293 cells - 16 hour (AID 1224872); further: nearly all actives have a fitted effect of over 50% in size; further: potency means the concentration at half of the fitted maximal effect; on activity change, negative = cytotoxicity: top concentration of the series differs between compounds
# In short: as §2
# [7] = qHTS RealTime-Glo MT Cell Viability Assay in HepG2 cells - 8 hour (AID 1224873); further: nearly all actives have a fitted effect of over 55% in size
# In short: as §3
# [8] = qHTS RealTime-Glo MT Cell Viability Assay in HEK293 cells - 40 hour (AID 1224874); settings: RealTime-Glo luminescence; max response: hits give low values; further: nearly all actives have a fitted effect of over 50% in size; further: potency means the concentration at half of the fitted maximal effect
# In short: (§5)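 Tox21 screen in HEK293 using RealTime-Glo MT chemistry, with cells and reagent co-dispensed. Luminescence proportional to viable cell number was captured at intervals during 40 h compound exposure at 37 C.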
# [9] = A CellTox Green Cytotoxicity Assay to monitor cytotoxicity in HEK293 cells - 24 hour (AID 1224875); further: series mostly up to about 77 µM; nearly all actives have a fitted effect of over 45% in size
# In short: as §4
# [10] = A CellTox Green Cytotoxicity Assay to monitor cytotoxicity in HepG2 cells - 16 hour (AID 1224876); further: nearly all actives have a fitted effect of over 45% in size
# In short: (§6)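 Nonlytic assay: viable cells exclude the dye, so fluorescence scales with cell death. HepG2 at 600 cells/well, compounds added after 5 h, signal read across 40 h.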
# [11] = qHTS RealTime-Glo MT Cell Viability Assay in HepG2 cells - 32 hour (AID 1224877); further: nearly all actives have a fitted effect of over 55% in size
# In short: as §1
# [12] = A CellTox Green Cytotoxicity Assay to monitor cytotoxicity in HepG2 cells - 40 hour (AID 1224879); further: nearly all actives have a fitted effect of over 40% in size
# In short: as §6
# [13] = qHTS RealTime-Glo MT Cell Viability Assay in HEK293 cells - 0 hour (AID 1224880); further: top concentration of the series differs between compounds; nearly all actives have a fitted effect of over 45% in size
# In short: as §5
# [14] = A CellTox Green Cytotoxicity Assay to monitor cytotoxicity in HEK293 cells - 32 hour (AID 1224881); further: nearly all actives have a fitted effect of over 40% in size
# In short: as §4
# [15] = A CellTox Green Cytotoxicity Assay to monitor cytotoxicity in HepG2 cells - 0 hour (AID 1224882); further: nearly all actives have a fitted effect of over 35% in size
# In short: as §6
# [16] = A CellTox Green Cytotoxicity Assay to monitor cytotoxicity in HepG2 cells - 32 hour (AID 1224883); further: nearly all actives have a fitted effect of over 50% in size
# In short: as §6
# [17] = A CellTox Green Cytotoxicity Assay to monitor cytotoxicity in HEK293 cells - 8 hour (AID 1224884); further: nearly all actives have a fitted effect of over 35% in size
# In short: as §4
# [18] = qHTS RealTime-Glo MT Cell Viability Assay in HepG2 cells - 16 hour (AID 1224885); further: nearly all actives have a fitted effect of over 50% in size
# In short: as §1
# [19] = A CellTox Green Cytotoxicity Assay to monitor cytotoxicity in HEK293 cells - 0 hour (AID 1224869); further: nearly all actives have a fitted effect of over 50% in size
# In short: as §4
# [20] = A CellTox Green Cytotoxicity Assay to monitor cytotoxicity in HepG2 cells - 24 hour (AID 1224878); further: nearly all actives have a fitted effect of over 45% in size
# In short: as §6
smiles,measurement,setting,value
CCC(C)(CCC(C)C)C(=O)[O-].CCC(C)(CCC(C)C)C(=O)[O-].[Zn+2] (configuration not stated),outcome,[1],inactive
same,outcome,[2],inactive
same,Potency,[3],inactive
same,outcome,[4],inactive
same,Potency,[5],inactive
same,Potency,[6],inactive
same,outcome,[7],inactive
same,max response,[8],0.868%
same,Potency,[9],inactive
same,Potency,[10],inactive
same,outcome,[11],inactive
same,Potency,[12],inactive
same,outcome,[13],inactive
same,Potency,[14],inactive
same,Potency,[15],inactive
same,Potency,[16],inactive
same,Potency,[17],inactive
same,outcome,[18],inactive
CCCCC(C)C(=O)O (configuration not stated),outcome,[1],inactive
same,outcome,[2],inactive
same,Potency,[3],inactive
same,Potency,[19],inactive
same,Potency,[6],inactive
same,max response,[8],-5.74%
same,Potency,[9],inactive
same,outcome,[13],inactive
same,Potency,[14],inactive
same,Potency,[17],inactive
same,outcome,[18],inactive
O=CO,"activity change, positive = activation",[1],-1.2% [at 8.39 µM]
same,"activity change, negative = cytotoxicity",[2],0.773% [at 6.97 µM]
same,"activity change, negative = cytotoxic",[3],1.16% [at 6.97 µM]
same,cytotoxicity,[19],-3.71% [at 6.97 µM]
same,"activity change, negative = cytotoxicity",[6],2.46% [at 6.97 µM]
same,"viability change, negative = cytotoxic",[7],-8.93% [at 6.97 µM]
same,max response,[8],-0.6%
same,cytotoxicity increase,[10],-13.8% [at 6.97 µM]
same,"activity change, negative = cytotoxic",[11],7.5% [at 6.97 µM]
same,cytotoxicity,[20],-17.2% [at 6.97 µM]
same,cytotoxicity increase,[12],-21.3% [at 6.97 µM]
same,"activity change, negative = cytotoxicity",[13],3.48% [at 6.97 µM]
same,cytotoxicity,[15],-9.11% [at 6.97 µM]
same,cytotoxicity increase,[16],-19.2% [at 6.97 µM]
same,"activity change, negative = cytotoxic",[18],-5.47% [at 6.97 µM]
O=P(O)(O)OCC(O)CO (configuration not stated),outcome,[1],inactive
same,outcome,[2],inactive
same,Potency,[3],inactive
same,Potency,[19],inactive
same,outcome,[4],inactive
same,Potency,[6],inactive
same,outcome,[7],inactive
same,max response,[8],-2.63%
same,Potency,[9],inactive
same,Potency,[20],inactive
same,outcome,[13],inactive
same,Potency,[14],inactive
same,Potency,[15],inactive
same,Potency,[16],inactive
same,Potency,[17],inactive
same,outcome,[18],inactive
Nc1ccc(C(=O)OCC(O)CO)cc1 (configuration not stated),outcome,[1],inactive
same,outcome,[2],inactive
same,Potency,[3],inactive
same,outcome,[4],inactive
same,Potency,[5],inactive
same,Potency,[6],inactive
same,outcome,[7],inactive
same,max response,[8],2.88%
same,Potency,[9],inactive
same,outcome,[11],inactive
same,Potency,[20],inactive
same,Potency,[12],inactive
same,outcome,[13],inactive
same,Potency,[14],inactive
same,Potency,[16],inactive
same,Potency,[17],inactive
same,outcome,[18],inactive
Cc1nc(C)nc(N2C[C@@H](C)N(c3ccnc([C@@H](C)O)n3)[C@@H](C)C2)n1,outcome,[1],inactive
same,outcome,[2],inactive
same,Potency,[3],inactive
same,outcome,[4],inactive
same,Potency,[6],inactive
same,max response,[8],9.39%
same,Potency,[9],inactive
same,Potency,[10],inactive
same,outcome,[11],inactive
same,Potency,[20],inactive
same,outcome,[13],inactive
same,Potency,[14],inactive
same,Potency,[16],inactive
same,Potency,[17],inactive
same,outcome,[18],inactive
NC(=O)NC(=O)Cc1ccccc1,outcome,[1],inactive
same,outcome,[2],inactive
same,Potency,[3],inactive
same,outcome,[4],inactive
same,Potency,[5],inactive
same,Potency,[6],inactive
same,outcome,[7],inactive
same,max response,[8],3.75%
same,Potency,[9],inactive
same,outcome,[11],inactive
same,Potency,[12],inactive
same,outcome,[13],inactive
same,Potency,[14],inactive
same,Potency,[15],inactive
same,Potency,[16],inactive
same,Potency,[17],inactive
CCN(CCO)c1cccc(C)c1,outcome,[1],inactive
same,outcome,[2],inactive
same,Potency,[3],inactive
same,Potency,[19],inactive
same,outcome,[4],inactive
same,Potency,[6],inactive
same,outcome,[7],inactive
same,max response,[8],6.86%
same,Potency,[9],inactive
same,Potency,[10],inactive
same,outcome,[11],inactive
same,Potency,[20],inactive
same,Potency,[12],inactive
same,outcome,[13],inactive
same,Potency,[14],inactive
same,Potency,[16],inactive
same,Potency,[17],inactive
same,outcome,[18],inactive
CN=C(NC#N)NCCSCc1csc(N=C(N)N)n1,outcome,[1],inactive
same,outcome,[2],inactive
same,Potency,[3],inactive
same,Potency,[19],inactive
same,Potency,[5],inactive
same,Potency,[6],inactive
same,outcome,[7],inactive
same,max response,[8],1.73%
same,Potency,[9],inactive
same,Potency,[10],inactive
same,Potency,[20],inactive
same,Potency,[12],inactive
same,outcome,[13],inactive
same,Potency,[14],inactive
same,Potency,[15],inactive
same,Potency,[16],inactive
same,Potency,[17],inactive
same,outcome,[18],inactive
Cc1nc2n(c(=O)c1CCN1CCC(C(=O)c3ccc(F)cc3)CC1)CCS2,outcome,[1],inactive
same,outcome,[2],inactive
same,Potency,[3],5.35 µM (active)
same,Potency,[19],inactive
same,Potency,[5],inactive
same,Potency,[6],9.52 µM (active)
same,outcome,[7],inactive
same,Potency,[8],6.01 µM (active)
same,Potency,[9],inactive
same,Potency,[10],inactive
same,outcome,[11],inactive
same,Potency,[20],inactive
same,Potency,[12],inactive
same,outcome,[13],inactive
same,Potency,[14],inactive
same,Potency,[16],inactive
same,Potency,[17],inactive
CC(C)SCc1ccco1,outcome,[1],inactive
same,outcome,[2],inactive
same,Potency,[3],inactive
same,Potency,[19],inactive
same,outcome,[4],inactive
same,Potency,[6],inactive
same,outcome,[7],inactive
same,max response,[8],4.71%
same,Potency,[9],inactive
same,Potency,[10],inactive
same,outcome,[11],inactive
same,Potency,[20],inactive
same,outcome,[13],inactive
same,Potency,[14],inactive
same,Potency,[15],inactive
same,Potency,[16],inactive
same,Potency,[17],inactive
same,outcome,[18],inactive
CC(C)C(=O)c1ccccc1,outcome,[1],inactive
same,outcome,[2],inactive
same,Potency,[3],inactive
same,Potency,[19],inactive
same,Potency,[5],inactive
same,Potency,[6],inactive
same,outcome,[7],inactive
same,max response,[8],-17.8%
same,Potency,[9],inactive
same,Potency,[10],inactive
same,outcome,[11],inactive
same,Potency,[12],inactive
same,outcome,[13],inactive
same,Potency,[14],inactive
same,Potency,[15],inactive
same,Potency,[16],inactive
same,Potency,[17],inactive
C[C@H](CCC(=O)NCC(=O)O)[C@H]1CC[C@H]2[C@@H]3[C@H](O)C[C@@H]4C[C@H](O)CC[C@]4(C)[C@H]3C[C@H](O)[C@]12C,outcome,[1],inactive
same,outcome,[2],inactive
same,Potency,[3],9.49 µM (active)
same,Potency,[19],inactive
same,Potency,[5],inactive
same,outcome,[7],inactive
same,Potency,[8],9.49 µM (active)
same,Potency,[9],inactive
same,Potency,[10],inactive
same,outcome,[11],inactive
same,Potency,[20],inactive
same,Potency,[12],inactive
same,outcome,[13],inactive
same,Potency,[14],inactive
same,Potency,[15],inactive
same,Potency,[16],inactive
same,Potency,[17],inactive
same,outcome,[18],inactive
CNCc1ccccc1,outcome,[1],inactive
same,outcome,[2],inactive
same,Potency,[3],inactive
same,Potency,[19],inactive
same,Potency,[5],inactive
same,Potency,[6],inactive
same,outcome,[7],inactive
same,max response,[8],-3.32%
same,Potency,[9],inactive
same,Potency,[10],inactive
same,outcome,[11],inactive
same,Potency,[20],inactive
same,Potency,[12],inactive
same,outcome,[13],inactive
same,Potency,[14],inactive
same,Potency,[15],inactive
same,Potency,[16],inactive
same,Potency,[17],inactive
same,outcome,[18],inactive
COc1ccc(NS(=O)(=O)c2ccc(N)cc2)nn1,outcome,[1],inactive
same,outcome,[2],inactive
same,Potency,[3],inactive
same,outcome,[4],inactive
same,Potency,[5],inactive
same,Potency,[6],inactive
same,outcome,[7],inactive
same,max response,[8],3.44%
same,Potency,[9],inactive
same,Potency,[10],inactive
same,outcome,[11],inactive
same,Potency,[20],inactive
same,Potency,[12],inactive
same,outcome,[13],inactive
same,Potency,[14],inactive
same,Potency,[15],inactive
same,Potency,[16],inactive
same,Potency,[17],inactive
same,outcome,[18],inactive
